Test results taken from PubChem BioAssay AID1779 (Sanford-Burnham Center for Chemical Genomics, 2009).
The campaign covered roughly 290,000 compounds. About 160 (0.055%) were called active. This is one part of a sample in which actives are shown more often than they occur. Unmarked numbers belong to inactive results. Cut-off read from the data, not from the text of the source: active = inhibition above about 50%; inactive = the rest.

The compounds below were run against Tyrosine-protein phosphatase non-receptor type 22 (Homo sapiens) (UniProt Q9Y2R2) (assay: PTPN22 lymphoid phosphatase activity blockers – biochemical, fluorescence intensity, uHTS (AID 1779;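 note: plate controls were vehicle with enzyme for no effect and no enzyme for full effect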)). Conditions: recombinant LYP phosphatase, at 11.5 µM, stronger effect = higher value.
Chain of Tyrosine-protein phosphatase non-receptor type 22 (Homo sapiens) (Q9Y2R2 whole entry, looked up): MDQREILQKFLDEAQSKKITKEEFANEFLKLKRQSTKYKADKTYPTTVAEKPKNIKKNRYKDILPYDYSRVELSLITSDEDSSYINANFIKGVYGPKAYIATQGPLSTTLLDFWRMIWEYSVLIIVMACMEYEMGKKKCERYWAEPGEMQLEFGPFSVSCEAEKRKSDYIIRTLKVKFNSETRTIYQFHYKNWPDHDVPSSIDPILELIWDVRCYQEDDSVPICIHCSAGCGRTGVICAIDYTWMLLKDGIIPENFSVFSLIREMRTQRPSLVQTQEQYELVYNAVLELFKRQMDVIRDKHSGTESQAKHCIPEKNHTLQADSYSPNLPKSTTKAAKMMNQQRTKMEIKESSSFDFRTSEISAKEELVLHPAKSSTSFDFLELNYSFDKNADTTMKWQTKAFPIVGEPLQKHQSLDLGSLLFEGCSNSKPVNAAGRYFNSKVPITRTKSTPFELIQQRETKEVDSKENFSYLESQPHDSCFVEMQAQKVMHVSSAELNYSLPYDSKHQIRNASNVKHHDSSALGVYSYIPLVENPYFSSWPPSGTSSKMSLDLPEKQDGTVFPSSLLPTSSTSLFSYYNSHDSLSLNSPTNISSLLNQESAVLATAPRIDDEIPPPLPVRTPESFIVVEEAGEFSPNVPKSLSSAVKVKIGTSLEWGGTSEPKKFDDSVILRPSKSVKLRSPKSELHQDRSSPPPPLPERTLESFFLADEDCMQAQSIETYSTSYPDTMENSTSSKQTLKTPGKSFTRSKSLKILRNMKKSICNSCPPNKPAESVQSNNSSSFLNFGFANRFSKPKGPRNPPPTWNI
In the case of `O=C(OC1CCCCC1)c1ccc2c(c1)C1C=CCC1C(C(=O)O)N2` (configuration not stated), the inhibition is reported as 64% (active). In the case of `O=C(NCc1ccco1)c1ccc2ccccc2n1`, the inhibition is reported as 56.3% (active). In the case of `COc1ccc(Cc2nnc(NC(=O)c3ccccc3F)s2)cc1`, the inhibition is reported as -0.8%. `COc1ccccc1N1CCN(C(=O)C2CCN(C(=O)c3cccc(Cl)c3)CC2)CC1` showed an inhibition of -6.5%. In the case of `Clc1ccc2scc(CN3CCCCC3)c2c1`, the inhibition is reported as -6.7%. With `N#C/C(=C\c1ccccc1OCc1ccc(C(=O)O)cc1)c1ccccc1` the inhibition was -4.4%. `CN(C)/C=N/NC(=O)c1ccccc1` showed an inhibition of -9.5%. With `COc1ccc2cc(C(C)c3nc4ccccc4c(=O)n3N)ccc2c1` (configuration not stated) the inhibition was 4.5%. `O=S(=O)(c1ccc(Br)cc1)c1nc(-c2ccccc2)oc1NCCN1CCOCC1` was tested, and the inhibition was -4.8%. Compound `CN1CCN(C(=O)c2cc3cc(F)ccc3[nH]2)CC1` has an inhibition of -9.9%. `O=C(CCN1C(=O)C2CC=C(Cl)CC2C1=O)NCc1ccccc1` (configuration not stated) showed an inhibition of -1.9%. Compound `Cc1ccc(C(=O)N2CCN(S(=O)(=O)N3CCCCC3)CC2)cc1` has an inhibition of -11.4%. In the case of `Cc1cc(=O)n2c(n1)NC(Nc1cccc(C)c1C)=NC2c1ccc(F)cc1` (configuration not stated), the inhibition is reported as -3.8%. `Cc1cccc(NC(=S)N=Nc2c(O)n(CN3CCOCC3)c3ccccc23)c1C` was tested, and the inhibition was -4.1%. For `O=C(O)C1Nc2c(O)cccc2C2C=CCC12` (configuration not stated), the inhibition was 52% (active). `Cc1cccc(NC(=O)c2ccc(OC3CSC3)cc2)c1` was tested, and the inhibition was -5%. `CC(C)CC(=O)Nc1ccc(C(=O)CN2CCN(c3ccc(O)cc3)CC2)cc1` gave an inhibition of -9.4%. `Cc1c(C)n(C(=O)CN2CCN(c3ccccn3)CC2)c2ccccc12` was tested, and the inhibition was 5.2%. With `CS(=O)(=O)N1CCc2ccc(NC(=O)C3CCCO3)cc2C1` (configuration not stated) the inhibition was 73.9% (active). `OCCOCCn1c(-c2ccccc2)nc(=S)c2c1CCCC2` gave an inhibition of -2.3%. For `Brc1cc2c(cc1CN1CCc3ccccc3C1)OCO2`, the inhibition was -4.6%. Work on `Cc1c(C(=O)O)sc2nc(/C=C/c3cccc(F)c3)[nH]c(=O)c12` yielded an inhibition of -4.3%. Compound `O=C(Cn1nc(Cc2cccnc2)c2ccccc2c1=O)Nc1cc(F)ccc1F` has an inhibition of -6.7%. For `CCOC(=O)N1CCN(C(=O)C(CC)n2nc(C)c3sc4ccccc4c3c2=O)CC1` (configuration not stated), the inhibition was 4.4%. `Cc1ccc2sc(NNC(=O)c3cc(=O)c4ccccc4o3)nc2c1C` was tested, and the inhibition was 1.8%. `CC(C)CCNC(=O)c1ccc2c(Cl)c3c(nc2c1)CCC3` was tested, and the inhibition was 85.9% (active). `CCN(CC(=O)N1CCOCC1)S(=O)(=O)c1ccc2ccccc2c1` gave an inhibition of -8.1%. For `CCC(=O)N(Cc1cc2cc(OC)ccc2[nH]c1=O)c1cccc(C)c1`, the inhibition was -4.9%. In the case of `COc1ccc(C2SCC(=O)N2CCCN(C)C)cc1` (configuration not stated), the inhibition is reported as 50.7% (active). `O=C(COc1ccc(Cl)cc1Cl)Nc1ccc(Cl)cn1` showed an inhibition of -4.3%. `COc1ccccc1N1CCN(C(=O)C2CCN(C(=O)c3ccccc3C)CC2)CC1` showed an inhibition of -10.9%. In the case of `C=CCN(CC=C)C(=S)NC(=O)/C=C/c1ccc(C)cc1`, the inhibition is reported as 65.4% (active). For `CC1=NNC(=O)C1CCC(=O)N/N=C(\C)c1ccccc1` (configuration not stated), the inhibition was -4.6%. `CCOC(=O)COc1c(/C=N\O)cc(Cl)cc1OC` was tested, and the inhibition was -4.2%. In the case of `CCCOc1ccc(/C=N/NC(=O)CSc2ccccn2)cc1OC`, the inhibition is reported as 0.2%. With `O=C(O)CCCN1C(=O)/C(=C\c2ccc(-c3nc4ccccc4s3)o2)SC1=S` the inhibition was 6.8%. In the case of `CC(=O)N1c2c(cc(Br)cc2S(=O)(=O)N2CCOCC2)CC1C` (configuration not stated), the inhibition is reported as 51.5% (active). For `CCC(=O)NCCc1cc2ccc(C)c(C)c2[nH]c1=O`, the inhibition was 1.7%. In the case of `COc1cc(/C=C/C(=O)OCC(=O)c2c(N)n(C)c(=O)n(C)c2=O)ccc1O`, the inhibition is reported as 2.2%. With `O=C(O)c1ccc(NC(=S)NC(=O)c2ccc(-c3ccc(Br)cc3)o2)cc1` the inhibition was 86.9% (active). Compound `O=C(CN1C(=O)c2ccccc2C1=O)N1CCN=C1c1ccccc1` has an inhibition of -8.9%. `Cc1ccc(N2CCN(CCCN3C(=O)C4CCCN4C3=O)CC2)cc1` (configuration not stated) showed an inhibition of 1.4%. Compound `COc1ccc(C2C(C#N)=C(N)Oc3cc(C)n(CCN4CCOCC4)c(=O)c32)cc1OC` (configuration not stated) has an inhibition of -4.7%. `CCCN1C(=O)C2(C(C(=O)c3ccc(C)o3)=C(O)C(=O)N2CCCOC)c2ccccc21` (configuration not stated) showed an inhibition of 3.3%. Compound `COc1cc(/C=N/NC(=O)c2cc(-c3ccccc3OC(C)C)nc3ccccc23)ccc1O` has an inhibition of 4.4%. In the case of `CC1CCCCN1Cc1ccc(-c2nnn(CC(=O)NC3CCCCC3)n2)cc1` (configuration not stated), the inhibition is reported as -2.1%. Compound `COc1cc2c(cc1OC)-c1nnc(-c3ccco3)n1C1(CCCC1)C2` has an inhibition of -4.3%. `COc1ccc(Cc2nnc(NC(=O)c3ccccc3F)s2)cc1OC` was tested, and the inhibition was 66.6% (active). `O=C(COC(=O)COc1ccc(Cl)cc1)Nc1ccc(F)c([N+](=O)[O-])c1` was tested, and the inhibition was 2.2%. With `O=C(NC(=S)Nc1ccc(S(=O)(=O)Nc2nccs2)cc1)C1CC1` the inhibition was 1%. Compound `N#C/C(=C/c1ccccc1OCc1ccc(F)cc1)c1ccc(C(=O)O)cc1` has an inhibition of -6.7%. Work on `CC1=N/C(=C/c2ccco2)C(=O)O1` yielded an inhibition of -3.8%. In the case of `NS(=O)(=O)c1ccc(NC(=O)C2C3C=CC(C3)C2C(=O)O)cc1` (configuration not stated), the inhibition is reported as -7.2%. `COc1cc(SC#N)ccc1N=Cc1c(C)[nH]n(-c2ccc(C)c(C)c2)c1=O` gave an inhibition of -5.7%. In the case of `Cc1cccc(OCC(O)CN2CCOCC2)c1` (configuration not stated), the inhibition is reported as -8.2%. For `CCOC(=O)c1c(C)[nH]c(C)c1C(=O)CSc1nc2ccccc2n1CC`, the inhibition was -7.1%. With `CSc1nsc(SCC(=O)Nc2cccc(C(C)=O)c2)n1` the inhibition was 52.6% (active). For `CCOC(=O)c1cc(-c2cc(OC)c(OC)c(OC)c2)nc2c1c(=O)[nH]c(=O)n2Cc1ccccc1`, the inhibition was -8.7%. For `CC(=O)Nc1ccc(NC(=O)c2c(-c3ccccc3Cl)noc2C)c(C)c1`, the inhibition was -11.5%. Compound `O=C1C2C(C(=O)N1/N=C/c1cc([N+](=O)[O-])ccc1O)C1C=CC2C12CC2` (configuration not stated) has an inhibition of 0.1%. In the case of `CCc1nnc(NS(=O)(=O)c2ccc(NC(=O)c3cc4ccccc4oc3=O)cc2)s1`, the inhibition is reported as 1.9%. `CCCNS(=O)(=O)c1ccc(NC(=O)c2cccnc2)cc1` showed an inhibition of -7.3%. For `NS(=O)(=O)c1cc(C(=O)OCC(=O)N2CCOCC2)ccc1Cl`, the inhibition was -4%. In the case of `c1cc(OCCCN2CCCCC2)ccc1CN1CCCCC1`, the inhibition is reported as -8%. `CCOc1ccccc1/C=N/OCC(=O)NCc1ccc(F)cc1` gave an inhibition of -5.5%. Work on `O=C(O)C1CCC(N2C(=O)c3cccc([N+](=O)[O-])c3C2=O)CC1` (configuration not stated) yielded an inhibition of -7.1%. With `CS(=O)(=O)N1CCc2cc(C(=O)NC3CC3)ccc21` the inhibition was -10.8%. Compound `Clc1ccc(-c2ccn[nH]2)cc1` has an inhibition of -8.1%. In the case of `CC1(C)c2ccccc2N2CC(=O)N[C@@]21/C=C/C=C/c1ccccc1`, the inhibition is reported as 8.6%. Work on `CC(C)(C)c1ccc(C2(C)NC(=O)N(CC(=O)NCc3cccs3)C2=O)cc1` (configuration not stated) yielded an inhibition of -8.4%. `COc1cc(/C=N\NC(=O)c2ccc(-c3ccccc3)cc2)ccc1OCC(N)=O` showed an inhibition of 3.2%. Compound `CSc1nsc(SCC(=O)Nc2cccc(NC(C)=O)c2)n1` has an inhibition of -3.8%. With `CSc1nc(-c2ccc(Cl)cc2)nn1C(=O)c1ccco1` the inhibition was 77.2% (active). Compound `CCCCOc1ccc(N(CC(=O)NC(C)C)C(=O)CCC(=O)Nc2ccccn2)cc1` has an inhibition of -3.4%. `O=C(O)C1CCC(N2C(=O)C3CCCCC3C2=O)CC1` (configuration not stated) showed an inhibition of -12.2%. For `O=C(Cc1cccs1)N1CCN(c2ccc([N+](=O)[O-])cc2)CC1`, the inhibition was 70% (active). `CC(C)CC1=NN(C(=O)c2ccco2)C(O)(C(F)(F)F)C1` (configuration not stated) showed an inhibition of -6.1%. For `Cc1cccc(N2CCN(C(=O)Cn3c(=O)[nH]c4ccsc4c3=O)CC2C)c1` (configuration not stated), the inhibition was -8.5%. With `C(=N\Nc1nc(-c2ccccc2)cs1)/c1cccnc1` the inhibition was 4.2%. `N#Cc1ccc(N/N=C/c2cn(-c3ccccc3)nc2-c2ccccc2)c([N+](=O)[O-])c1` gave an inhibition of -1.1%. `c1cc(-n2nnc3cnccc32)ccn1` gave an inhibition of -4.3%. `Cc1ccc([C@@H]2[C@@H]3C(=O)N(C)C(=O)[C@@H]3[C@]3(C)C(=O)N(CCO)CC(=O)N23)o1` gave an inhibition of -10.2%. `COc1ccc(Cl)cc1NC(=S)N1CCCC1` showed an inhibition of -2%. `CCOC(=O)CC1(NC(=O)c2cc(COc3ccc(F)c(F)c3)on2)CCCCC1` showed an inhibition of -5.7%. `O=C1CCC(c2ccccc2)N1C(=O)c1cccnc1` (configuration not stated) was tested, and the inhibition was 87.4% (active). `CC(C)CNC(=O)C1CCCN(C(=O)NCc2ccccc2)C1` (configuration not stated) gave an inhibition of -8.2%. `CCCCOc1ccc(CN2CCCCC2)cc1` was tested, and the inhibition was 67.8% (active). Compound `CC(=O)c1ccc2c(c1)C1C=CCC1C(C(=O)O)N2` (configuration not stated) has an inhibition of 3.3%. With `CCCC(=O)NCCc1cc2ccc(C)c(C)c2[nH]c1=O` the inhibition was 67.2% (active). For `CS(=O)(=O)c1ccc(Cl)c(S(=O)(=O)NCc2ccccc2)c1`, the inhibition was -8.1%. For `COc1ccc(N2CCN(C(=O)c3ccc(S(=O)(=O)N4CCCC4)cc3)CC2)cc1`, the inhibition was -0.4%. In the case of `CN(CC(=O)Nc1ccc(F)cc1)C(=O)CSc1nc2ncc(Cl)cc2[nH]1`, the inhibition is reported as -4.4%. `c1ccc2c(CN3CCCCC3)csc2c1` was tested, and the inhibition was 68.1% (active). In the case of `O=C(OC1CCOC1=O)c1cccc(S(=O)(=O)N2CCc3ccccc3C2)c1` (configuration not stated), the inhibition is reported as -8.2%. `Cc1ccccc1OCC(=O)N/N=C/c1ccco1` showed an inhibition of -3.4%. For `CCOC(=O)c1ccc(NC(=S)Nc2ccccc2)cc1`, the inhibition was -5.5%. For `COc1ccc(/C=C2\SC(=S)N(CCCC(=O)Nc3ccc(C(=O)O)cc3)C2=O)cc1OC`, the inhibition was -1.9%.
